From PubChem BioAssay
HP1b chromo inh – HTS for Inhibitors of HP1-beta Chromodomain Interactions with Methylated Histone Tails. Chromobox protein homolog 1 (Homo sapiens), P83916. Potency, µM (series often up to 114 µM), hits mostly inhibitors. 0.56% of 390,000 active. AlphaScreen HP1-beta / biotin-H3K9me3 peptide binding. AID 540317, 2011; note: nearly all actives have a fitted effect of over 70% in size
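HP1-beta protein (50 nM final) preincubated 30 min at room temperature with biotinylated H3(1-18)K9me3 peptide (50 nM) in PBS pH 7.4, 0.01% Tween-20, then compound added for 30 min. AlphaScreen streptavidin donor/nickel chelate acceptor beads (10 ug/mL final), 30 min dark, luminescence read.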
BAZ2B block – qHTS Assay for Inhibitors of BAZ2B. AlphaScreen BAZ2B-H3K14Ac peptide displacement. 4.4% of 360,000 active. Potency, µM (top dose mostly 114 µM), hits mostly inhibitors. AID 504333, 2011; note: nearly all actives have a fitted effect of over 60% in size
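Protein-peptide AlphaScreen: BAZ2B 50 nM, b-H3K14Ac 50 nM, 1x PBS pH 7.4 + 0.01% Tween-20. Preincubation 30 min RT; cpd 30 min RT (top 110 uM); beads 20 min RT, light-protected.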
JMJD2A Tudor – qHTS Assay for Inhibitors of JMJD2A-Tudor Domain. Lysine-specific demethylase 4A (Homo sapiens), O75164. AlphaScreen JMJD2A-Tudor / H3K4me3 peptide binding. Potency, µM (highest dose often 114 µM), usual class: inhibitors. 4.4% of 390,000 active; note: nearly all actives have a fitted effect of over 50% in size
G9a block – qHTS Assay for Inhibitors of Histone Lysine Methyltransferase G9a; G9a H3K9 monomethylation, AlphaScreen, 2 h; Potency, µM (titrated, usually from 102 µM), hits mostly inhibitors; 8.8% of 350,000 active; AID 504332, 2011; note: nearly all actives have a fitted effect of over 75% in size
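G9a (20 nM) preincubated 15 min RT with compounds, then 500 nM biotinylated H3K9 peptide and 20 uM SAM added; 2 h RT reaction. Monomethyl-H3K9 product detected by AlphaScreen with anti-H3K9me1 antibody, streptavidin donor and anti-rabbit IgG acceptor beads.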
L3MBTL1 inh – qHTS Assay for the Inhibitors of L3MBTL1; 0.66% of 230,000 active; Potency, µM (highest dose often 57.1 µM), actives largely listed as inhibitors; AlphaScreen L3MBTL1–H3K9me1 peptide binding; Lethal(3)malignant brain tumor-like protein 1 (Homo sapiens), Q9Y468; note: nearly all actives have a fitted effect of over 60% in size
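AlphaScreen assay: L3MBTL1 (50 nM final) was preincubated 30 min at room temperature with biotinylated H3(1-15)K9me1 peptide (75 nM final), then 30 min with library compounds; streptavidin donor and nickel chelate acceptor beads (10 ug/mL final) added, 30 min dark.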
PI5P4Ka inh – qHTS for Inhibitors of phosphatidylinositol 5-phosphate 4-kinase (PI5P4K) | Phosphatidylinositol 5-phosphate 4-kinase type-2 alpha (Homo sapiens), P48426 | PI5P4Kalpha enzyme, ADP-Glo luminescence, 60 min; active compounds read low | max response, % | 1.2% of 330,000 active | AID 652105, 2013; active = max response of -50% or lower; inconclusive = between -30% and -50%; inactive = -30% or higher; note: value at the top dose of about 77 µM
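Enzyme plus substrate dispensed, test compounds pinned in, then ATP (5 microM final) added. After 60 min at RT, ADP-Glo reagent 1 for 45 min and reagent 2 for 30 min preceded luminescence imaging.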
Numbers stand for hits; . = inactive; ? = inconclusive; / = no result given; ! = not confirmed by another sample; [ ] = remark or other dose. Most compounds without a hit are left out; they make up all but 11% or so of the library. Unless noted, calls come from the whole dose curve; as a rule, active = well fitted inhibition curve with a large enough effect; inconclusive = small, poorly fitted or top-dose-only effect; inactive = no such curve, though single readings can be large or run the other way.

SMILES	HP1b chromo inh	BAZ2B block	JMJD2A Tudor	G9a block	L3MBTL1 inh	PI5P4Ka inh
CNCCCCOc1ccc(C(C)(C)C)cc1Cl	?	?	5.6µM	14µM	.	.
O=C(O)c1cc(-c2ccc(/C=N/N3C(=O)C4C5C=CC(CC5)C4C3=O)o2)ccc1Cl (stereo not given)	.	.	.	.	.	.
Cc1sc(NC(=O)C2CSC3(C)CCC(=O)N23)nc1-c1ccccc1 (stereo not given)	.	?	.	50µM	.	.
O=C(Nc1ccc(F)cc1)c1oc2ccccc2c1NC(=O)C1CCCCC1	.	.	.	.	/	/
CCC1(c2ccccc2)NC(=O)N(CC(=O)Nc2cc(S(=O)(=O)N3CCCCC3)ccc2N(C)C)C1=O (stereo not given)	.	.	.	.	.	.
CC1=C(C(=O)Nc2cccnc2)C(c2cccc(F)c2)n2nc(SCc3ccccc3F)nc2N1 (stereo not given)	.	?	.	.	/	/
CCOC(=O)C1(CCc2ccccc2)CCN(C(=O)C2CCCO2)CC1 (stereo not given)	.	.	.	.	.	.
CC(=O)c1cccc(NC(=O)c2ccc(Cl)c(S(=O)(=O)N3CCOCC3)c2)c1	.	.	.	.	/	/
COc1cccc(Nc2ncc3nc(C)c(=O)n(CCC#N)c3n2)c1	/	/	/	.[12.7 µM]	/	/
O=C(O)c1nc(-c2ccccc2)n(-c2ccccc2)n1	.	.	.	?	.	.
O=C(Nc1ccccc1)Nn1cnnc1	.	.	.	.	/	.
NS(=O)(=O)c1ccc(NC(=S)N2CCC(Cc3ccccc3)CC2)cc1	?	?	?	14µM	/	.
COc1ccc(CNC(=O)C(=O)NCC(c2cccnc2)N2CCN(c3ccccc3)CC2)cc1 (stereo not given)	.	.	.	.	/	/
Cc1cc2c(OCC(CNC(C)(C)C)OC(=O)c3ccccc3)cccc2[nH]1 (stereo not given)	/	/	/	16µM	/	/
CC(C)CN1CC[C@@]2(CCCN(C(=O)c3cc(C(F)(F)F)cc(C(F)(F)F)c3)C2)C1	/	/	/	.[12.7 µM]	/	/
COc1ccc(N(CC(=O)N2CCc3ccccc3C2)S(C)(=O)=O)cc1Cl	.	.	.	50µM	.	.
COc1cccc(N2CCN(C(=O)CN3CCSc4ccccc43)CC2)c1	.	?	?	?	/	/
CS(=O)(=O)N1CCc2cc(-c3csc(NC(=O)Cc4ccccc4)n3)ccc21	.	.	.	14µM	.[11.4 µM]	/
CCOC(=O)c1cc(-c2ccccc2)sc1NC(=O)CC	?	.	.	56.2µM	.	.
Cc1ccc(-n2c(CNc3ccc(C)c(Cl)c3)n[nH]c2=S)cc1	.	?	?	50µM	.	.
CC(=O)OCON[N+]([O-])=NC(C)C	.	/	?	/	/	/
Cc1ccc(NCc2nnc(SCC(=O)NCc3ccco3)n2CC2CCCO2)cc1Cl (stereo not given)	.	.	79µM	?	.	.
Cc1ccc(NNC(=O)c2snnc2C)cc1Cl	.	.	.	/	/	.
CCCc1c(OCC(O)COc2ccc3c(=O)cc(C(=O)O)oc3c2CCC)ccc(C(C)=O)c1O (stereo not given)	/	/	/	.	/	/
COc1ccc(NS(=O)(=O)c2cc(NC(=O)CC3CCCC3)ccc2N2CCOCC2)cc1	.	/	.	?	.	.
COc1cccc(/C=N/Nc2snc(SC)c2C#N)c1	.	.	.	?	.	.
Cc1cc(C)nc(Nc2cccc(C(F)(F)F)c2)n1	.	.	.	50.1µM	.	.
Cc1c(Cl)ccc2c1NC(=O)[C@]21N[C@@H](CCC(N)=O)[C@H]2C(=O)N(c3ccc(F)cc3)C(=O)[C@H]21	.	.	.	14µM	.	.
